The term AC50 denotes the midpoint of the concentration-response curve, whichever way the signal moves.

Results filed as inconclusive are left out. Calls of active or inactive are those of the source. Unless noted, the limit is not given here; nearly all actives have AC50 up to about 26 µM.

In PubChem BioAssay one finds outcome and AC50 data, which are given here for 37 compounds.
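Also: cells exposed to compound for 48 hours before readout.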

The nature of the first experiment: SU-DIPG-VI glioma cell viability, MIPE4.0 library, CellTiter-Glo luminescence, qHTS (AID 1347066; cut-off not given, nearly all actives have AC50 up to about 30 µM). The following applies: CellTiter-Glo ATP luminescence. Background: ATP-based viability assays read luminescence as a measure of living cells.
In the case of `C[C@H]1[C@H](O)O[C@@H]2O[C@@]3(C)CC[C@H]4[C@H](C)CC[C@@H]1[C@@]24OO3`, the result was inactive.
With `Cc1cc(Nc2cc(CN3CCOCC3)c3nc(C)c(Cc4ccc(Cl)cc4F)n3n2)n[nH]1`, the AC50 was 23.5 µM (active).
`COc1cc(F)c(C(C)C)cc1-c1ccc(C(F)(F)F)cc1CN1C(=O)O[C@H](c2cc(C(F)(F)F)cc(C(F)(F)F)c2)[C@@H]1C`: the compound was called inactive.
On to `COc1cc(C(C)C)c(Oc2cnc(NC(CO)CO)nc2N)cc1I`, for which the result was inactive.
Consider `COc1ccccc1[C@H](c1cccc2ccccc12)[C@@](C)(C#N)C(=O)N1CCC(c2cccc(C(F)(F)F)c2)CC1`, for which the outcome was inactive.
`O=C(Nc1ccccc1-c1cn2c(CN3CCNCC3)csc2n1)c1cnc2ccccc2n1`: the AC50 was 10.5 µM (active).
Still for that read-out and setting: as for `COc1cc(C)c(Sc2cnc(NC(=O)c3ccc(CNC(C)C(C)C)cc3)s2)cc1C(=O)N1CCN(C(C)=O)CC1` (centres undefined), the figure is 14.8 µM (active).
Turning to `CC(C)C[C@@H](N)[C@H](O)C(=O)N[C@H](C(=O)N[C@H](C(=O)N[C@@H](CC(=O)O)C(=O)O)C(C)C)C(C)C`, the call was inactive.
Consider `N#Cc1c(NC(=O)c2cccc3ccccc23)sc2c1CCCC2`, for which the result was inactive.
For `CC(C)CNc1ccnc(NCc2csc(-c3ccccc3)n2)n1`, the AC50 was 20.9 µM (active).
Regarding `COc1c(OCCCN2CCOCC2)ccc2c3n(c(=NC(=O)c4cnc(N)nc4)nc12)CCN3`, the AC50 is 0.0457 µM (active).
Consider `COc1ccc2c(c1)CC[C@@H]1[C@@H]2CC[C@]2(C)[C@@H](NCCCCCCN3C(=O)C=CC3=O)CC[C@@H]12`, for which the compound was called inactive.
For `CC(C)c1cc(C(C)C)c(CC(=O)NS(=O)(=O)Oc2c(C(C)C)cccc2C(C)C)c(C(C)C)c1`, the AC50 was 10.5 µM (active).
Same read-out and setting: as for `CC1(C)CCC2=C(O1)c1ccccc1C(=O)C2=O`, the figure is 20.9 µM (active).
Turning to `Nc1nc(Nc2ccc(S(N)(=O)=O)cc2)nn1C(=O)c1c(F)cccc1F`, the outcome was inactive.
For the compound `C/C(O)=C(\C#N)C(=O)Nc1ccc(C(F)(F)F)cc1`, the result was inactive.
As to `CN1N=C(N)c2cn([C@@H]3O[C@H](COP(=O)(O)O)[C@@H](O)[C@H]3O)c3ncnc1c23`, the AC50 was 0.132 µM (active).
Take `COc1ccc(-c2ccc3c(N4CCOCC4)nc(N4C[C@@H](C)O[C@@H](C)C4)nc3n2)cc1CO`: the compound was called inactive.
Same read-out and setting: the result for `CCOc1cc2ncc(C#N)c(Nc3ccc(OCc4ccccn4)c(Cl)c3)c2cc1NC(=O)/C=C/CN(C)C` reads “inactive”; that for `COC(=O)c1ccc2c(C(=Nc3ccc(N(C)C(=O)CN4CCN(C)CC4)cc3)c3ccccc3)c(O)[nH]c2c1`, “inactive”.

The nature of the next experiment: JHH-DIPG-1 glioma cell viability, MIPE5.0 library, CellTiter-Glo luminescence, qHTS (AID 1347067). As to conditions: JHH-DIPG-1 glioma viability, CellTiter-Glo ATP luminescence.
On to `O[C@@H](COc1cccc2ncccc12)CN1CCN(C2c3ccccc3[C@@H]3[C@H](c4ccccc42)C3(F)F)CC1` (some centres undefined), for which the AC50 is 23.5 µM (active).
Consider `NCc1c[nH]c(=S)n1[C@H]1CCc2c(F)cc(F)cc2C1`, for which the result was inactive.
Consider `C#CCN(C)CC1=Cc2ccccc2Oc2ccccc21`, for which the outcome was inactive.
For the compound `Cc1cc(Nc2cc(CN3CCOCC3)c3nc(C)c(Cc4ccc(Cl)cc4F)n3n2)n[nH]1`, the AC50 is 3.32 µM (active).
Consider `COc1cc(F)c(C(C)C)cc1-c1ccc(C(F)(F)F)cc1CN1C(=O)O[C@H](c2cc(C(F)(F)F)cc(C(F)(F)F)c2)[C@@H]1C`, for which the compound was called inactive.
For `COc1cc(C(C)C)c(Oc2cnc(NC(CO)CO)nc2N)cc1I`, the compound was called inactive.
As to `CC1=C[C@@H]2[C@H]([C@@H](O)C[C@@]3(C)[C@H]2C[C@@H](C)[C@]3(O)C(=O)CO)[C@@]2(C)Cc3cnn(-c4ccccc4)c3C=C12`, the half-maximal activity concentration (AC50) is 11.8 µM (active).
As for `COc1ccccc1[C@H](c1cccc2ccccc12)[C@@](C)(C#N)C(=O)N1CCC(c2cccc(C(F)(F)F)c2)CC1`, the outcome was inactive.
Take `O=C(Nc1ccccc1-c1cn2c(CN3CCNCC3)csc2n1)c1cnc2ccccc2n1`: the AC50 was 3.72 µM (active).
`COc1cc(C)c(Sc2cnc(NC(=O)c3ccc(CNC(C)C(C)C)cc3)s2)cc1C(=O)N1CCN(C(C)=O)CC1` (centres undefined): the AC50 was 16.6 µM (active).
Regarding `Cc1cnc(NC(=O)Nc2cc(Br)c(C)cc2OC[C@@H]2CNCCO2)cn1`, the half-maximal activity concentration (AC50) was 20.9 µM (active).
Consider `CC(C)C[C@@H](N)[C@H](O)C(=O)N[C@H](C(=O)N[C@H](C(=O)N[C@@H](CC(=O)O)C(=O)O)C(C)C)C(C)C`, for which the compound was classed as inactive.
Turning to `CCOc1cc(/C=C2/C(=O)N(c3ccccc3)N=C2C)cc(Cl)c1OCC(=O)OC`, the compound was called inactive.
As for `N#Cc1c(NC(=O)c2cccc3ccccc23)sc2c1CCCC2`, the AC50 is 0.263 µM (active).
Take `CC(C)CNc1ccnc(NCc2csc(-c3ccccc3)n2)n1`: the AC50 is 20.9 µM (active).
Take `COc1c(OCCCN2CCOCC2)ccc2c3n(c(=NC(=O)c4cnc(N)nc4)nc12)CCN3`: the AC50 was 0.191 µM (active).
Consider `COc1ccc(-c2ccc3c(N4CCOC[C@@H]4C)nc(N4CCOC[C@@H]4C)nc3n2)cc1CO`, for which the AC50 is 0.059 µM (active).
In the case of `COc1cccc2cc(-c3nc(C4CCC(C(=O)O)CC4)n4ncnc(N)c34)[nH]c12` (centres undefined), the half-maximal activity concentration (AC50) was 1.18 µM (active).
For `COc1ccc2c(c1)CC[C@@H]1[C@@H]2CC[C@]2(C)[C@@H](NCCCCCCN3C(=O)C=CC3=O)CC[C@@H]12`, the compound was called inactive.
For the compound `CC(C)c1cc(C(C)C)c(CC(=O)NS(=O)(=O)Oc2c(C(C)C)cccc2C(C)C)c(C(C)C)c1`, the AC50 is 11.8 µM (active).
Still for that read-out and setting: the result for `CC1(C)CCC2=C(O1)c1ccccc1C(=O)C2=O` reads 7.42 µM (active); that for `CC[C@@]1([C@@H]2O[C@@H]([C@H]3O[C@@](O)(CO)[C@H](C)C[C@@H]3C)C[C@@H]2C)CC[C@H]([C@]2(C)CC[C@]3(C[C@H](O)[C@@H](C)[C@@H]([C@@H](C)[C@@H](OC)[C@H](C)C(=O)O)O3)O2)O1`, 0.288 µM (active); that for `CC(=O)O/N=C1/C(c2c(O)[nH]c3cc(Br)ccc23)=Nc2ccccc21`, 29.5 µM (active).
As for `Cc1ccc(F)c(NC(=O)Nc2ccc(-c3cccc4[nH]nc(N)c34)cc2)c1`, the AC50 is 1.05 µM (active).
As to `Clc1ccc(COC(Cn2ccnc2)c2ccc(Cl)cc2Cl)c(Cl)c1` (centres undefined), the concentration at half-maximal activity (AC50) was 20.9 µM (active).
In the case of `Cc1ncc(-c2ccnc(Nc3ccc(S(C)(=O)=O)cc3)n2)n1C(C)C`, the AC50 is 4.68 µM (active).
On to `CC(N[C@H]1CCCC[C@@H]1NC(=O)c1ccc(Cl)cc1)c1cccc2ccccc12` (some centres undefined), for which the concentration at half-maximal activity (AC50) was 9.34 µM (active).
On to `C/C(O)=C(\C#N)C(=O)Nc1ccc(C(F)(F)F)cc1`, for which the compound was classed as inactive.
In the case of `CNC(=O)c1c(-c2ccc(F)cc2)oc2cc(N(CCO)S(C)(=O)=O)c(C3CC3)cc12`, the compound was classed as inactive.
Turning to `COc1ccc(-c2ccc3c(N4CCOCC4)nc(N4C[C@@H](C)O[C@@H](C)C4)nc3n2)cc1CO`, the AC50 was 1.05 µM (active).
On to `CCOc1cc2ncc(C#N)c(Nc3ccc(OCc4ccccn4)c(Cl)c3)c2cc1NC(=O)/C=C/CN(C)C`, for which the AC50 is 5.25 µM (active).
Consider `N#CCNC(=O)c1ccc(-c2ccnc(Nc3ccc(N4CCOCC4)cc3)n2)cc1`, for which the AC50 was 13.2 µM (active).
In the case of `COC(=O)c1ccc2c(C(=Nc3ccc(N(C)C(=O)CN4CCN(C)CC4)cc3)c3ccccc3)c(O)[nH]c2c1`, the AC50 was 5.9 µM (active).
Same read-out and setting: the result for `COc1cc2nccc(Oc3ccc(NC(=O)Nc4cc(C)on4)c(Cl)c3)c2cc1OC` reads 14.8 µM (active).
